In PubChem BioAssay (EPA / NIEHS):
Inconclusive results are not listed. Calls of active or inactive are those of the source. The calls were made as follows, unless noted: active = hit-call score of the fitted dose curve at least 0.9, where 1 is the maximum; inactive = score below 0.9.

Assays:
[1] = ACEA_ER_80hr: ACEA Biosciences xCELLigence Real-Time Cell Analysis on Estrogen Receptor Agonism for Proliferation (AID 2282667; active = hit-call score of the fitted dose curve at least 0.9, where 1 is the maximum); settings: T47D proliferation, impedance (xCELLigence), 80 h
How it was run: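 T-47D cells monitored by electrical impedance (xCELLigence) with compound present throughout; 80 h timepoint, positive-direction fitting versus DMSO. Eight-point 1:4 dilutions from 100 uM final, duplicate plates.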

[2] = ATG_CRE_CIS: Attagene CIS-FACTORIAL HepG2 Assay for human cAMP Responsive Element (CRE) binding protein 3 (AID 2282926); settings: HepG2 CRE cis-reporter, Attagene multiplexed mRNA; actives raise or lower the signal
How it was run: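 Induced reporter mRNA from a CRE cis element, measured in HepG2 among many multiplexed units at 24 h. Detection used RT-PCR plus capillary electrophoresis of fluorescent fragments; DMSO served as negative control.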

[3] = target: CCAAT/enhancer-binding protein beta (Homo sapiens) (UniProt P17676); assay: ATG_C_EBP_CIS: Attagene CIS-FACTORIAL HepG2 Assay for human CCAAT/Enhancer Binding Protein (C/EBP) beta (AID 2282927); settings: HepG2 Attagene cis-factorial transcription factor reporter; actives raise or lower the signal
Chain of CCAAT/enhancer-binding protein beta (Homo sapiens) (P17676 whole entry, looked up): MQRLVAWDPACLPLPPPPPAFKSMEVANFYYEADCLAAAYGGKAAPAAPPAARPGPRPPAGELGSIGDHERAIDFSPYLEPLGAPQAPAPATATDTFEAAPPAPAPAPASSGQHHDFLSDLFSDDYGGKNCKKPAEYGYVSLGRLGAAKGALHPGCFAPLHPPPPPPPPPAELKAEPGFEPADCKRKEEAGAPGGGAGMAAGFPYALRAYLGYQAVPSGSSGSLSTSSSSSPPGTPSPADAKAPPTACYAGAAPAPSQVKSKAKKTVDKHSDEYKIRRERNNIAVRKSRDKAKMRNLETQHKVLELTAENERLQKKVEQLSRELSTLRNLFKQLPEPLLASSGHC
How it was run: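 RT-PCR/capillary electrophoresis fluorescence of reporter mRNA, 24 h post-dose, in HepG2 cells carrying transfected cis-promoter reporter units. Bidirectional curve fitting against DMSO baseline captures gain or loss of signal.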

[4] = ATG_CMV_CIS: Attagene CIS-FACTORIAL HepG2 Assay for human CMV (Internal Marker) (AID 2282928); settings: HepG2 CMV promoter reporter, transcription factor profiling; actives raise or lower the signal;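 also: endpoint acts as a background internal control marker rather than a target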
How it was run: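 Readout: fluorescent reporter cDNA fragments separated by capillary electrophoresis after RT-PCR and HpaI cut. Cells: HepG2 carrying transfected cis-promoter reporter constructs, dosed 24 h. Endpoint serves as background internal-marker control, fit bidirectionally versus DMSO.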

[5] = ATG_DR4_LXR_CIS: Attagene CIS-FACTORIAL HepG2 Assay for human Liver X Receptor (LXR), DR4 submotif (AID 2282929); settings: HepG2 Attagene DR4 cis-reporter, mRNA transcription; actives raise or lower the signal
How it was run: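 DR4 cis-reporter in HepG2, 24 h exposure. Detection: RT-PCR, 6-FAM labelling, CE fragment analysis. Endpoint fitted bidirectionally, DMSO = baseline.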

[6] = target: Aryl hydrocarbon receptor (Homo sapiens) (UniProt P35869); assay: ATG_Ahr_CIS: Attagene CIS-FACTORIAL HepG2 Assay for human Aryl Hydrocarbon Receptor (Ahr) (AID 2282930); settings: HepG2 AhR cis-factorial reporter transcription; actives raise or lower the signal
Chain of Aryl hydrocarbon receptor (Homo sapiens) (P35869 whole entry, looked up): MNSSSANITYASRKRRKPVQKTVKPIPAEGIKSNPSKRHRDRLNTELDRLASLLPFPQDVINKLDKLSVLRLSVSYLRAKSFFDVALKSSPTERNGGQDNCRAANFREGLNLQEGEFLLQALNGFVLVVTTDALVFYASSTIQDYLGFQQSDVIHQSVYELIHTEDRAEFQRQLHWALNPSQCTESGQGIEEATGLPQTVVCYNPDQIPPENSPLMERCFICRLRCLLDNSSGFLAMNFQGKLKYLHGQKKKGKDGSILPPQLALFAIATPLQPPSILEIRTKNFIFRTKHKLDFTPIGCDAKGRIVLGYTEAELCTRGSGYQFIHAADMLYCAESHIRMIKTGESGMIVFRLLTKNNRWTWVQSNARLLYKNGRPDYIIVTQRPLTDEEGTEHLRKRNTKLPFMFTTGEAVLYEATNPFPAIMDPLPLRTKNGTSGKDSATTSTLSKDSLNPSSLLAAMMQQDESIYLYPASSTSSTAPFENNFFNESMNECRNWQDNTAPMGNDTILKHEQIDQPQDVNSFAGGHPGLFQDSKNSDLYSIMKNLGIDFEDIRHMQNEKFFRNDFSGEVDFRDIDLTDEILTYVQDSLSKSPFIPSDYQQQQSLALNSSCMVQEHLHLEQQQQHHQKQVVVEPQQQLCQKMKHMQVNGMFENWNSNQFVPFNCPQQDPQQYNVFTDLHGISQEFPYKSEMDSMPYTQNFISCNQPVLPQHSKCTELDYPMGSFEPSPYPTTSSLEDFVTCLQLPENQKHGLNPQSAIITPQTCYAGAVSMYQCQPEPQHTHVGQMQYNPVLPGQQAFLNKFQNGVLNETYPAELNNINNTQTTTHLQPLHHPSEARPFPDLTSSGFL
How it was run: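 HepG2 cells transiently transfected with cis-element-driven multiplexed reporter transcription units; endogenous transcription factor activity measured as reporter mRNA 24 h after dosing. RT-PCR, 6-FAM labelling, HpaI digestion, capillary electrophoresis; bidirectional fitting versus DMSO baseline.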

[7] = ATG_AP_1_CIS: Attagene CIS-FACTORIAL HepG2 Assay for human Activator Protein 1 (AP-1) (AID 2282931); settings: HepG2 Attagene cis-factorial AP-1 reporter mRNA; actives raise or lower the signal
How it was run: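 Cis-regulated reporter units transiently expressed in HepG2 report endogenous transcription-factor activity. Signal: reporter mRNA at 24 h, via RT-PCR and fluorescent capillary electrophoresis. Endpoint derived by bidirectional fitting, DMSO as negative control.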

[8] = ATG_AP_2_CIS: Attagene CIS-FACTORIAL HepG2 Assay for human Activator Protein 2 (AP-2) (AID 2282932); settings: HepG2 AP-2 cis-reporter, Attagene transcription factor profiling; actives raise or lower the signal
How it was run: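 Cells (HepG2) transfected with promoter-driven reporter constructs, treated 24 h. Total RNA reverse-transcribed, reporter cDNA PCR-amplified, FAM-labelled by primer extension, digested, resolved by capillary electrophoresis. Activity fitted both directions versus DMSO.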

[9] = ATG_BRE_CIS: Attagene CIS-FACTORIAL HepG2 Assay for human Bone Morphogenetic Protein (BMP) Response Element (BRE) (AID 2282933); settings: HepG2 BMP response element reporter, Attagene transcription factor profiling; actives raise or lower the signal
How it was run: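 Gain- or loss-of-signal was derived by bidirectional fitting against DMSO controls. The signal came from reporter mRNA, measured by RT-PCR and capillary electrophoresis, in HepG2 cells transiently carrying multiple reporter units and dosed for 24 h.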

[10] = target: Retinoic acid receptor alpha (Homo sapiens) (UniProt P10276); assay: ATG_DR5_RAR_CIS: Attagene CIS-FACTORIAL HepG2 Assay for human Retinoic Acid Receptor Alpha (RARE), DR5 submotif (AID 2282934); settings: HepG2 Attagene cis-factorial RARE DR5 reporter, mRNA; actives raise or lower the signal;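 as to AC50: reporter responds to endogenous RAR alpha beta and gamma in HepG2 not RARA alone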
Chain of Retinoic acid receptor alpha (Homo sapiens) (P10276 whole entry, looked up): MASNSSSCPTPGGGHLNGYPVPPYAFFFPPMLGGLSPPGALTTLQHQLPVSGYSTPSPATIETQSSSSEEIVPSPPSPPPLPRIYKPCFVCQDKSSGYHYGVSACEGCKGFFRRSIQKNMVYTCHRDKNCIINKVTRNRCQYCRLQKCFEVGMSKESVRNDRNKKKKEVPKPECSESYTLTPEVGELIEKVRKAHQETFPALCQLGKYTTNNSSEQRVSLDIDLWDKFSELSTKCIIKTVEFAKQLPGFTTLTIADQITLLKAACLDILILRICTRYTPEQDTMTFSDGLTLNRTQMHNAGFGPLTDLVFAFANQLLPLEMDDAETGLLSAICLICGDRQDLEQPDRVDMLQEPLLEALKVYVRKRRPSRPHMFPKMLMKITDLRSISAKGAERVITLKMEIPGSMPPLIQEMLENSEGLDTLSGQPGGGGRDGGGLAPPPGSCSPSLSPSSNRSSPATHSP
How it was run: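 HepG2 cells transiently transfected with multiplexed reporter units under cis (DR5 RARE) promoters, so endogenous transcription factor activity is measured. After 24 h compound exposure, reporter mRNA is quantified by RT-PCR with fluorescent labelling and capillary electrophoresis; bidirectional fitting versus DMSO.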

[11] = target: Transcription factor E2F1 (Homo sapiens) (UniProt Q01094); assay: ATG_E2F_CIS: Attagene CIS-FACTORIAL HepG2 Assay for human E2F Transcription Factor 1 (AID 2282935); settings: HepG2 Attagene cis-reporter, E2F reporter RNA transcripts; actives raise or lower the signal
Chain of Transcription factor E2F1 (Homo sapiens) (Q01094 whole entry, looked up): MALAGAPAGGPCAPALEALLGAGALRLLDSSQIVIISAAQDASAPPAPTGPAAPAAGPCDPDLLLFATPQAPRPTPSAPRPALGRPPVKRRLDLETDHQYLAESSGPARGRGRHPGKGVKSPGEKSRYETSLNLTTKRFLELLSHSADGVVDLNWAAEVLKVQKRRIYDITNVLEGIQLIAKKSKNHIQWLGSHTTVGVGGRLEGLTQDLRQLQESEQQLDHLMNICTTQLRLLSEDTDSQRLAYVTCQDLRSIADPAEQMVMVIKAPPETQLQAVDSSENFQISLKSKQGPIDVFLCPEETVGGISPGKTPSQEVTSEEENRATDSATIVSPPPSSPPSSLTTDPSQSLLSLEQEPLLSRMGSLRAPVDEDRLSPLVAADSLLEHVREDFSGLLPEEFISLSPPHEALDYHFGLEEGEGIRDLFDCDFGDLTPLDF
How it was run: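 First, HepG2 cells were transfected with reporter transcription units. Next, they were dosed for 24 h. Then RNA was isolated, converted to cDNA, PCR-amplified, FAM-labeled, HpaI-digested and analyzed by capillary electrophoresis.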

[12] = ATG_E_Box_CIS: Attagene CIS-FACTORIAL HepG2 Assay for human Enhancer Box (E-box) (AID 2282936); settings: HepG2 E-box cis-reporter transcription, actives raise or lower the signal
How it was run: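 Endogenous transcription factor activity was sensed in human HepG2 liver cells through transfected cis-promoter reporter units. After 24 h of dosing, total RNA was reverse-transcribed and reporter cDNA resolved by capillary electrophoresis.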

[13] = ATG_M_61_CIS: Attagene CIS-FACTORIAL HepG2 Assay for M61 Transcription Factor (Internal Marker) (AID 2282937); settings: HepG2 Attagene CIS-FACTORIAL M61 internal marker reporter; actives raise or lower the signal
How it was run: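 Background-control endpoint: HepG2 cells with cis-regulated reporter constructs, 24 h exposure, reporter mRNA detected via fluorescent primer extension and capillary electrophoresis; values from bidirectional fitting with DMSO baseline.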

[14] = ATG_EGR_CIS: Attagene CIS-FACTORIAL HepG2 Assay for human Early Growth Response 1 (EGR1) (AID 2282938); settings: HepG2 Attagene CIS-FACTORIAL EGR reporter mRNA; actives raise or lower the signal
How it was run: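 Endpoint derived by bidirectional fitting versus DMSO vehicle. Method: cis-promoter reporter units transfected into HepG2, 24 h dosing, RNA isolation, RT-PCR with 6-FAM primer extension and HpaI digestion, then capillary electrophoresis fluorescence detection.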

[15] = ATG_M_19_CIS: Attagene CIS-FACTORIAL HepG2 Assay for M19 Transcription Factor (Internal Marker) (AID 2282939); settings: HepG2 Attagene CIS-FACTORIAL M19 internal marker reporter; actives raise or lower the signal
How it was run: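 Following a 24 h exposure, RNA from transfected HepG2 cells was reverse-transcribed, PCR-amplified with reporter-specific primers, end-labelled with 6-FAM and HpaI-digested before capillary separation. Values represent gain or loss versus DMSO.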

[16] = ATG_ERE_CIS: Attagene CIS-FACTORIAL HepG2 Assay for Estrogen Response Element (ERE) (AID 2282940); settings: HepG2 ERE cis-reporter, Attagene RNA transcript; actives raise or lower the signal
How it was run: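 HepG2, transient cis-reporter units, 24 h exposure. RNA isolated, oligo(dT) RT, reporter-specific PCR, FAM extension, HpaI cut, CE detection. Gain/loss-of-signal vs DMSO.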

[17] = ATG_Ets_CIS: Attagene CIS-FACTORIAL HepG2 Assay for human Erythroblast Transformation Specific (ETS) (AID 2282941); settings: HepG2 ETS cis-reporter transcription, actives raise or lower the signal
How it was run: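 RT-PCR/capillary electrophoresis fluorescence read-out of reporter mRNA; HepG2 transient multi-reporter transfection; 24 h compound exposure; gain or loss of signal fitted bidirectionally relative to DMSO.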

[18] = target: Hepatocyte nuclear factor 3-beta (Homo sapiens) (UniProt Q9Y261); assay: ATG_FoxA2_CIS: Attagene CIS-FACTORIAL HepG2 Assay for human Forkhead box A2 (FOXA2) (AID 2282942); settings: HepG2 cis-reporter transcription factor activity, 24 h; actives raise or lower the signal
Chain of Hepatocyte nuclear factor 3-beta (Homo sapiens) (Q9Y261 whole entry, looked up): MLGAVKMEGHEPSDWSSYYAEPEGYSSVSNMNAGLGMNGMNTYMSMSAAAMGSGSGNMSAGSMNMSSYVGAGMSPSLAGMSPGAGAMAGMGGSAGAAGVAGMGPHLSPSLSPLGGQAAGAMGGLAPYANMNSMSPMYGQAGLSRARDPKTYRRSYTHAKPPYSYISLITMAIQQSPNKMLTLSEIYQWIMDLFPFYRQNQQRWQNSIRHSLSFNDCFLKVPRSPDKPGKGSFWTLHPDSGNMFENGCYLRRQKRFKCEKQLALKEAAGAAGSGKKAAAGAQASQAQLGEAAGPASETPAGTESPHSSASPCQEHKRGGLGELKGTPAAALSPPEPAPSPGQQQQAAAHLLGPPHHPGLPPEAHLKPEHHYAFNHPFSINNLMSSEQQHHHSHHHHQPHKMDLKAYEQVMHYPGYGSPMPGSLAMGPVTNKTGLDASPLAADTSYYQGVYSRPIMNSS
How it was run: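 Measured: reporter mRNA induction or loss in HepG2 transiently carrying multiple cis-regulated reporter units, 24 h after dosing. Quantified by RT-PCR plus capillary electrophoresis, normalised to DMSO.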

[19] = ATG_FoxO_CIS: Attagene CIS-FACTORIAL HepG2 Assay for human Forkhead box O (FoxO) (AID 2282943); settings: HepG2 Attagene cis-reporter, FoxO element, mRNA; actives raise or lower the signal
How it was run: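 HepG2 cells transiently transfected with cis-promoter-driven multiple reporter transcription units; 24 h after chemical dosing, reporter mRNA quantified by RT-PCR, fluorescent primer extension, HpaI digestion and capillary electrophoresis. Bidirectional fitting versus DMSO baseline.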

[20] = ATG_GATA_CIS: Attagene CIS-FACTORIAL HepG2 Assay for human GATA Binding Protein (AID 2282944); settings: HepG2 GATA cis-element reporter, Attagene multiplex mRNA; actives raise or lower the signal
How it was run: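 DMSO serves as negative control and baseline for bidirectional fitting of reporter mRNA changes. HepG2 cells bearing transiently transfected cis-promoter reporters were exposed 24 h; transcripts detected via RT-PCR and capillary electrophoresis.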

Measured: AC50

N#Cc1ccccc1O
active: [6] 10.8 µM
inactive: all other assays above

CCCCCCCC/C=C\CCCCCCCC(=O)OCC(O)CO (stereo not given)
active: [7] 100 µM | [10] 20.5 µM
inactive: all other assays above

O=C(Cl)C(F)(F)C(F)(F)C(F)(F)C(F)(F)C(F)(F)C(F)(F)C(F)(F)F
active: [1] 19.7 µM | [4] 63.3 µM | [7] 66.7 µM | [16] 47.5 µM
inactive: all other assays above

CCOCOCC
not listed: [16]
inactive: all other assays above

CC1=CCC2C(=O)OC(=O)C2C1 (stereo not given)
active: [6] 65 µM
not listed: [16]
inactive: all other assays above

CCCCCCCCCCCCCCCCC
active: [1] 10.5 µM | [16] 25.6 µM
not listed: [18]
inactive: all other assays above

CSc1ccc(O)cc1C
active: [16] 31.7 µM
not listed: [18]
inactive: all other assays above

CCCCCCCCn1sc(Cl)c(Cl)c1=O
active: [1] 0.023 µM | [6] 6.89 µM | [7] 13.8 µM | [8] 11.1 µM | [10] 5.39 µM | [16] 11.1 µM | [17] 6.69 µM | [20] 20.5 µM
not listed: [18]
inactive: all other assays above

CN(C(=O)C(F)(F)C(F)(F)C(F)(F)F)[Si](C)(C)C
not listed: [18]
inactive: all other assays above

c1ccc(C[P+](c2ccccc2)(c2ccccc2)c2ccccc2)cc1
active: [1] 0.132 µM | [5] 100 µM | [9] 10.7 µM
not listed: [16]
inactive: all other assays above

O=S(=O)(O)CCC(F)(F)C(F)(F)C(F)(F)C(F)(F)F
not listed: [18]
inactive: all other assays above

O=S(=O)(Cl)C(F)(F)C(F)(F)C(F)(F)C(F)(F)C(F)(F)C(F)(F)C(F)(F)C(F)(F)F
active: [7] 57.3 µM | [16] 29.4 µM
not listed: [18]
inactive: all other assays above

FC(F)(F)C(F)(F)C(F)(F)CC1CO1 (stereo not given)
inactive: all assays above

CC(C)CC=C(C=O)c1ccccc1
active: [1] 24.1 µM | [5] 84.9 µM | [7] 100 µM | [16] 35.2 µM
not listed: [18]
inactive: all other assays above
